Assay outcomes deposited in PubChem BioAssay by several laboratories.
Most compounds without a hit are left out; they make up all but 3.1% or so of the library.
PP1 counter: PP1-alpha (human) inhibition in PP5 counter-screen | AID 2235 | inhibition, % at 6.7 µM | purified PP1alpha, OMFP fluorescence | actives 0.9% (n = 320,000);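 active means inhibition above the mean inhibition of all tested compounds plus 3 SD, computed separately for each screening campaign, cut at about 15% in these data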
Beta apoptosis: beta cell apoptosis inhibition. actives 0.8% (n = 300,000). protection from apoptosis, % (test concentration not listed). INS-1E cytokine-induced death, ATP luminescence, 48 h; percent of positive-control rescue, neutral wells zero;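 active means Every replicate reaches about 75%, or at least half do and their mean reaches it too, limit read from the data; inconclusive means At least half of replicates reach the limit but their mean does not; inactive means Under half of replicates reach the limit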;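 further: 0% = cytokine-treated negative control wells and 100% = positive control rescue; higher means more ATP so stronger rescue from cytokine killing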
SKKanGAS inh: SKKanGAS growth inhibition | S. pyogenes SKKanGAS, kanamycin growth, BacTiter-Glo, 6 h | actives 1.3% (n = 300,000) | AID 1662 | inhibition, % at 7.5 µM;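 active means mean replicate score, as percent of positive control median, at least 50; inconclusive means mean below 50 but one replicate at or above 50; inactive means mean and every replicate below 50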;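 further: strain carries kanamycin resistance gene driven by streptokinase promoter and grows in 40 µg/ml kanamycin; loss of luminescence reflects streptokinase promoter inhibition or plain growth inhibition; 0% = median of DMSO wells and 100% = positive control at its reference dose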
PP5 inh: inhibitors of human protein phosphatase 5 (PP5); P53041; purified PP5c, OMFP substrate fluorescence; inhibition, % at 6.7 µM; actives 0.18% (n = 320,000);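 active means inhibition above the campaign's mean inhibition across all tested compounds plus 3 SD, cut at about 9.5% in these data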;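 further: 0% = DMSO only and 100% = 100 µM cantharidin control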
Target sequence (P53041 whole entry, looked up): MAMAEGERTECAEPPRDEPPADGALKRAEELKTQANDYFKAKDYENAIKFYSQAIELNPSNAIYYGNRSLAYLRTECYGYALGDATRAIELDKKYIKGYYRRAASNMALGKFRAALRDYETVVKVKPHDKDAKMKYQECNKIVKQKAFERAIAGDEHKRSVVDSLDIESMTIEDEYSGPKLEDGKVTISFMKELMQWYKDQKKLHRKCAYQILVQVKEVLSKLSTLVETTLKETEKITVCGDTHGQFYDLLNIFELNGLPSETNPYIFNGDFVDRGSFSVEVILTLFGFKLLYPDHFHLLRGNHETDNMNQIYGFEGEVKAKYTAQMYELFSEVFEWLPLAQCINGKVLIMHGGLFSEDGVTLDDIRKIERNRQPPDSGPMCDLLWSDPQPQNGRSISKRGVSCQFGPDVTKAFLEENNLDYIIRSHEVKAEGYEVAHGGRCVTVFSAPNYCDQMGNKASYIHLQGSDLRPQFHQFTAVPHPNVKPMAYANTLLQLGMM
CSC inhib: blocks cancer stem cells; cancer stem cell-like cells viability, luminescence; inhibition, % at 7.5 µM; actives 1.1% (n = 300,000); in the data active means inhibition above about 75%; inconclusive means no clear call, values can overlap the other calls; tested in HMLE shEcad cells
* = called active by the depositor; ? = inconclusive; . = no result given.

SMILES | PP1 counter | Beta apoptosis | SKKanGAS inh | PP5 inh | CSC inhib
Cc1cc(C(C)(C)C)ccc1OCCCCN1CCCC1 | -1 | 21 | -1 | 3 | ?
C=CCn1c(NC(=O)c2ccc(C)cc2)nc2ccccc21 | 0 | 17 | 59* | 1 | 7
COc1ccc(-n2ncc3c(N4CCN(c5cc(C)ccc5C)CC4)ncnc32)cc1 | 17* | 6 | -7 | 3 | 9
CCOC(=O)C1Nc2ccc(Br)cc2C2C=CCC12 (stereo not given) | 11 | 1 | 6 | 1 | 13
CCCCSc1nc2sc3c(c2c(=O)n1-c1ccc(C)cc1)CCN(C)C3 | . | 134* | 24 | . | -2
COc1ccc(-c2cccc([C@H]3[C@@H]4C=CCC[C@@]4(C)C(=O)N3Cc3ccccc3)c2)cc1 | 6 | -18 | 26 | 2 | 82*
Cc1ccc(C)c(S(=O)(=O)N(C)C2(C)CCS(=O)(=O)C2)c1 (stereo not given) | -1 | 0 | -6 | -2 | -4
COC(=O)c1cccc(NC(=O)CSc2nnc(C)n2C)c1 | -6 | -2 | 1 | -2 | -7
CC(=O)Nc1cccc(NC(=O)C(=O)NCC(c2ccco2)N2CCc3ccccc32)c1 (stereo not given) | -1 | -4 | 3 | -1 | 10
C=CC(C)(C)c1c(O)c(CC=C(C)C)c(O)c2c(=O)c3ccc(O)c(O)c3oc12 | 1 | 107* | 103* | 4 | -7
c1ccc(-c2nc(N3CCCCCC3)nc(-n3ccnc3)n2)cc1 | 3 | 2 | 86* | 0 | 69
O=C(NCc1cccs1)c1nc2c(nnn2Cc2ccc(F)cc2)c(=O)[nH]1 | 11 | 5 | 17 | 2 | .
COc1ccc(C)cc1NC(=O)CSc1nc(=O)n(CCCN2CCOCC2)c2c1CCCC2 | 2 | . | -10 | -1 | 6
COc1ccc(C(=O)/C(C#N)=N/Nc2ccc([N+](=O)[O-])cc2)cc1 | 8 | 107* | 11 | 3 | 18
CC(C)C[C@H](NC(=O)c1nc[nH]c1C(=O)NC1CCN(C(=O)OC(C)(C)C)CC1)C(=O)OCc1ccccc1 | 12 | -9 | 73* | 7 | 34
COC(=O)c1c(SCc2ccc(C#N)cc2)nc(=O)[nH]c1C | 0 | -2 | 6 | 1 | 0
Cc1[nH]c2ccccc2c1C(c1ccccn1)N1CCCC1 (stereo not given) | -2 | -3 | -1 | 1 | 14
Cc1cc(C)n(Cc2ccc(Cl)cc2Cl)c(=O)c1S(=O)(=O)c1ccccc1 | -1 | . | 57* | 3 | 4
Cc1[nH]n(-c2ccccc2)c(=O)c1N=Nc1ccccc1O | . | . | 68* | . | .
COc1ccc(-c2cc3c(=O)n(CC(=O)N4CCCC4)ncn3n2)cc1 | 2 | 1 | -1 | 3 | -1
O=C1c2ccccc2C(=O)N1CC#CCN1CCN(C(c2ccccc2)c2ccccc2)CC1 | 0 | -2 | -9 | 2 | 96*
Cc1nc2ccccc2c(=O)n1/N=C/c1ccccc1O | -3 | 3 | 12 | 0 | -5
CC(C)Sc1cc(N2CCOCC2)nc(-c2ccccc2)n1 | 0 | -6 | -4 | 3 | 24
Cc1ccc(C(=O)OC2OC(=O)C(Cl)=C2N2CCOCC2)cc1 (stereo not given) | -3 | -4 | 75* | 3 | 0
CC/C(=N\NC(=S)Nc1cccc(C)c1)c1ccccc1 | 3 | 17 | 62* | 3 | 12
SMILES | PP1 counter | Beta apoptosis | SKKanGAS inh | PP5 inh | CSC inhib
CCOc1cc(/C=C(\C#N)C(=O)Nc2cccc(C(=O)O)c2)cc(Br)c1OC(=O)c1ccc(OC)cc1 | 17* | -2 | 14 | -4 | 17
COC(=O)c1c(C)oc2ccc(N(C(=O)c3ccncc3)S(=O)(=O)c3ccc(C)cc3)cc12 | 2 | 62 | 7 | 3 | -7
Fc1ccc2[nH]c3c(Cl)ncnc3c2c1 | 0 | 1 | 2 | 1 | -11
C#CCOCCOCCOCCNc1nc(N2CCN(C(=O)CCCCCCCCCCNC(=O)Cn3cc(C[C@@H](C)O)nn3)CC2)nc(N2CCN(C(=O)CCCCCCCCCCNC(=O)[C@@H](CCSC)n3cc(CCO)nn3)CC2)n1 | 6 | 27 | . | 2 | 74
CCCCn1c(N)c(N(CC(C)C)C(=O)c2c(CC)noc2C)c(=O)[nH]c1=O | -7 | 2 | 6 | -1 | .
CCC(CC)c1nn2c(N)c(/C=C3\C(C)=Nc4ccccc43)c(=O)nc2s1 | 1 | -2 | 62* | 3 | 13
O=C(NC(=O)N1CCN(c2cccc(Cl)c2)CC1)c1ccc(Cl)cc1 | 1 | -3 | 14 | 2 | 110*
Cc1cccc(/C=N/NC(=O)c2cc(Br)ccc2OCc2ccccc2)n1 | 6 | . | 19 | 0 | 2
O=Cc1cn(CCC(=O)O)nc1-c1cccc(Br)c1 | -6 | 0 | . | 0 | -10
COc1ccccc1-c1cc(=O)c2c(O)ccc([N+](=O)[O-])c2o1 | 5 | 1 | 70* | 2 | -10
